Hits are enriched below; roughly 13% of the tested compounds scored in any of these assays.
Lassa entry inh: Lassa virus entry inhibition; Lassa virus pseudotype entry inhibition, cell reporter; Potency, µM (series often up to 37.9 µM), actives largely listed as inhibitors; 300,000 tested, 1.2% active; AID 540256; calls by dose curve; tested in HEK293 cells; note: nearly all actives have a fitted effect of over 50% in size
Cycloheximide cs: counter-screen hit for Shiga toxin inhibitors, cycloheximide | 300,000 tested, 12% active | cell reporter, cycloheximide protein synthesis inhibition counterscreen | max response, % | AID 2314; in the data active = max response mostly above about 13%, no sharp cut-off; inactive = mostly below about 14%; note: read at 38.3 µM for the half of the compounds with a filed dose
HCV inhibitor: blocks hepatitis C virus | Potency, µM (doses to about 41.8 µM), actives largely listed as inhibitors | 340,000 tested, 3.4% active | Huh7.5.1 HCVcc-Cre infection, luciferase reporter, 44 h; active = well fitted inhibition curve with a large enough effect; inconclusive = small, poorly fitted or top-dose-only effect, or another doubt; inactive = no such curve, though single readings can be large or run the other way
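Antiviral activity was scored by luciferase reporter output from cells infected with HCVcc-Cre (~0.5 moi) in presence of compound, 44 h infection period, cells seeded 1,000/well 4 h prior.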
MARV entry inh: Marburg virus entry inhibition. Marburg virus pseudotyped entry inhibition, cell reporter. Potency, µM (doses to about 37.8 µM), most hits filed as inhibitors. 300,000 tested, 1.8% active. AID 540276; calls by dose curve; tested in HEK293 cells
FMDV antiviral: foot and mouth disease virus antiviral activity. FMDV antiviral cell-based qHTS. Potency, µM (series often up to 57.9 µM), hits mostly inhibitors. 410,000 tested, 1.2% active; calls by dose curve; tested in HEK293T cells; note: read-out not given here; nearly all actives have a fitted effect of over 45% in size
Shiga toxin inh: inhibitors of Shiga toxin in Vero cells. Vero cells, Shiga toxin protein synthesis inhibition reporter. inhibition, % at 38.7 µM. 290,000 tested, 9.2% active; in the data active = inhibition mostly above about 28%, no sharp cut-off; inactive = mostly below about 43%
A number is an active result; - = inactive; ? = inconclusive; . = not tested or not shown; ! = a repeat was not active; [ ] = remark or other dose.

SMILES | Lassa entry inh | Cycloheximide cs | HCV inhibitor | MARV entry inh | FMDV antiviral | Shiga toxin inh
O=C(Nc1ccc(C(=O)Nc2ccc(C(=O)Nc3ccc(S(=O)(=O)O)c4cc(S(=O)(=O)O)cc(S(=O)(=O)O)c34)cc2)cc1)Nc1ccc(C(=O)Nc2ccc(C(=O)Nc3ccc(S(=O)(=O)O)c4cc(S(=O)(=O)O)cc(S(=O)(=O)O)c34)cc2)cc1 | . | . | . | . | - | .
O=C(OCn1nnc2ccccc2c1=O)c1cccnc1 | - | - | - | - | - | -
c1ccn2cc(CSc3nnc4ccccn34)nc2c1 | - | 56.9 | - | ? | . | 119.7
Cc1cc(NC(=O)c2ccc(F)cc2)no1 | . | 33.2 | - | . | - | 91.0
Oc1ccc(CCNc2c3ccccc3nc3ccccc23)cc1O | ? | - | - | 10µM | - | .
Cn1c(COc2ccc(F)cc2)nc2ccccc21 | - | 43 | - | ? | - | 68
O=C(C1CCN(c2ncnc3c2nc2n3CCCCC2)CC1)N1CCN(c2ccc(Cl)cc2)CC1 | - | . | . | . | - | .
CNC(=O)/C=C/c1cc(C(=O)c2ccc(Cl)cc2Cl)cn1C | . | - | - | . | - | -
O=C(O)/C=C/c1cn(-c2ccccc2)nc1-c1cc2ccccc2oc1=O | . | 22 | - | . | - | 41
CC(C)c1ccc(NC(=O)C2=NNC(=O)CC2)cc1 | - | 38 | - | ? | - | 97
O=C(CSc1nccn1-c1ccccc1)c1ccc(Br)cc1 | - | 16 | - | - | - | 39
O=C(c1ccc(-c2ccc([N+](=O)[O-])cc2Cl)o1)N1CCOCC1 | - | 26 | - | ? | - | 57
Cc1occc1C(=O)N/N=C/c1cnn(C)c1C | - | 33 | - | - | - | 62
Cc1cc(NCc2ccccn2)n2c(nc3ccccc32)c1C#N | . | - | - | . | - | -
Cn1nc(-c2ccccc2)c(CSc2ccccc2)c1Cl | - | - | ? | ? | - | -
O=C(NCCCl)c1ccc(OCc2ccccc2)cc1Cl | . | 34 | - | . | - | 66
CC(=O)Oc1c(Cl)cc(Cl)cc1/C=C/c1ccc2ccccc2n1 | - | - | - | - | - | -
Cc1c(C(=O)Nc2ccc(F)cc2)nnn1-c1cccc(C(F)(F)F)c1 | ? | 47.0 | ? | - | - | 48.5
COc1cc(/C=N/NC(=O)c2sc(N)c(C#N)c2C)ccc1O | - | - | - | 4.47µM | - | -
O=S(=O)(Nc1ccc(Cc2ccncc2)cc1)c1ccc(Br)s1 | ? | - | - | ? | - | -
Cc1ccc(CNC(=O)c2ccc3c(c2)nc(C)n3-c2cc(C)cc(C)c2)cc1 | - | . | . | . | - | .
CCOc1ccc(-n2c(C)cc(C(=O)CCl)c2C)cc1 | 10µM | - | ? | ? | 28.2µM | -
O=C(NNc1nc(-c2ccc(Br)cc2)cs1)c1ccco1 | . | 31 | ? | . | - | 81
Cc1ccc2nc(NC(=O)CSCC(=O)OCC(=O)c3ccc(Br)cc3)sc2c1 | 7.9µM | 15 | - | 3.2µM | 7.9µM | -
COc1ccc(CCNC(=O)CSC2=NS(=O)(=O)c3cc(Cl)ccc3N2)cc1OC | - | . | - | - | - | .
SMILES | Lassa entry inh | Cycloheximide cs | HCV inhibitor | MARV entry inh | FMDV antiviral | Shiga toxin inh
CCC(NC(=O)c1cc(COc2ccc(F)cc2Cl)on1)c1ccncc1 (configuration not stated) | . | 6.4 | 4µM | . | - | -
CCc1nc(SCc2nc3ccccc3[nH]2)c2oc3ccccc3c2n1 | - | 14 | 7.9µM | ? | ? | -
CC(C)OC(=O)c1ccc(OC(=O)c2cccnc2)cc1 | - | 11.6 | - | - | - | -
COC(=O)Nc1nc2c(s1)CCCC2 | ? | 28.1 | - | - | - | 35.5
O=C(Nc1ccccc1C(=O)Nc1ccccc1)c1ccco1 | - | - | - | - | - | -
Cc1cc(-n2c(C)cc(C(=O)COc3ccccc3[N+](=O)[O-])c2C)no1 | - | - | - | - | - | -
COc1ccc(-c2cc(C(=O)Nc3cnn(Cc4ccc(F)cc4)c3)no2)cc1OC | ? | . | . | - | - | .
COc1ccc(CSCC(=O)N/N=C/c2ccccc2O)cc1 | ? | - | 8.9µM | ? | - | -
C=CCC1NS(=O)(=O)OCC1C(C)C (configuration not stated) | . | - | - | . | - | -
O=[N+]([O-])c1cc(/C=N\Nc2ccccn2)ccc1Cl | . | - | ? | . | - | -
CC(=O)Nc1cccc(/C(C)=N/Nc2nc3ccccc3s2)c1 | ? | 38.6 | ? | ? | - | 113.1
COc1ccc(C(=O)OCC(=O)NC(C)(C)C)cc1[N+](=O)[O-] | - | - | - | - | - | -
CCOc1ccc(CCNC(=O)c2cc(C)on2)cc1OCC | - | - | - | - | - | -
Cc1cc(Oc2ccc(-c3ccccc3)cc2)n2ncnc2n1 | - | - | - | - | 40µM | -
Cc1ccc(C(=O)NNC(=O)c2ccncc2)cc1S(=O)(=O)N1CCOCC1 | - | . | - | - | - | .
CC(Cl)C(=O)NN=C(c1ccccc1)c1ccccc1 (configuration not stated) | . | 16 | - | . | - | -
CCCS(=O)(=O)NC(=O)C1(C)CCCN(C(=O)C2(c3ccc(Cl)cc3)CCCC2)C1 (configuration not stated) | . | . | . | . | - | .
COc1ccc(CNC[C@H]2O[C@@H](n3ccc(=O)[nH]c3=O)[C@H](O)[C@@H]2O)cc1OC | . | . | 6.31µM | . | - | .
O=C(Nc1ccccc1)Nc1cccn(Cc2c(F)cccc2Cl)c1=O | ? | 60 | ? | ? | - | 95
O=C(Cn1ccc2ccccc2c1=O)NCCC(=O)Nc1ccc2c(c1)OCCO2 | - | 23 | - | - | - | -
CCC1CCCCN1C(=O)CSc1nnc(-c2c[nH]c3ccccc23)o1 (configuration not stated) | - | 16 | ? | - | - | -
COc1ccc(C=C(C(=O)c2ccccc2)c2ccccc2)cc1 | . | . | . | . | - | .
CC(C(=O)N1CCN(C)CC1)N1C(=O)c2ccccc2C1=O (configuration not stated) | - | - | - | - | - | -
COc1cc(C(=O)O/N=C2\C=CC(=O)C(C)=C2)cc(OC)c1OC | ? | 71 | ? | ? | ? | 101
Cc1cc(C)nc(Nc2nc(C(N)Cc3ccc(F)cc3)cs2)n1 (configuration not stated) | . | . | . | . | - | .
SMILES | Lassa entry inh | Cycloheximide cs | HCV inhibitor | MARV entry inh | FMDV antiviral | Shiga toxin inh
Cc1ccc(C)c(OCc2nc3ccccc3n2C)c1 | - | . | . | ? | - | .
CC1CCN(c2nc3ccc(C(=O)O)cc3s2)CC1 | 0.63µM | - | - | ? | ? | -
CN(c1cccc(Cl)c1)S(=O)(=O)c1cccc(C(=O)Nc2ccc3c(c2)CCC3)c1 | ? | 30 | 6.3µM | 2.2µM | - | 47
Cc1cc2ncn(S(=O)(=O)N3CCCCC3)c2cc1C | - | - | - | - | . | -
COc1ccc(Cn2nnnc2C(c2ccccc2)N2CCN(C3CCCC3)CC2)cc1 (configuration not stated) | - | - | ? | 7.08µM! | - | -
Cc1ccc(-c2noc(-c3ccccc3C(=O)NCc3ccco3)n2)cc1 | - | 33 | ? | ? | - | 63
COc1ccccc1C(=O)Nc1ccc(C(=O)N2CCCCC2)cc1 | - | 13 | - | - | - | -
c1ccc(Cc2ccc(OCCN3CCOCC3)cc2)cc1 | - | 21.0 | - | ? | - | 55.3
COc1cc(C2CC(c3ccccc3)=NN2c2ccccc2)ccc1OCC(=O)O (configuration not stated) | - | - | - | - | - | -

Compound activity: PubChem, National Center for Advancing Translational Sciences (NCATS)
